ADAM10 inh = ADAM10 inhibition, QFRET primary screen | O14672 | recombinant ADAM10, EDANS/DABCYL FRET peptide cleavage, 3 h | inhibition, % at 7 µM | hit rate 0.62% among 370,000 | AID 720582;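 active means inhibition above a per-campaign cutoff equal to the mean of compounds falling between control-based bounds plus 3 SD, cut at about 20% in these data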;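 further: 0% = DMSO wells while the 100% control is not disclosed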
ADAM17 inh = inhibits human ADAM17 | hit rate 0.83% among 370,000 | inhibition, % at 6.95 µM | P78536 | recombinant ADAM17, EDANS/DABCYL FRET peptide cleavage;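 active means inhibition above the mean of compounds lying between control limits plus 3 SD, set per campaign, cut at about 8.5% in these data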;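 further: 0% = DMSO-only wells as the low control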
Target sequence (P78536 215-824 limits assumed): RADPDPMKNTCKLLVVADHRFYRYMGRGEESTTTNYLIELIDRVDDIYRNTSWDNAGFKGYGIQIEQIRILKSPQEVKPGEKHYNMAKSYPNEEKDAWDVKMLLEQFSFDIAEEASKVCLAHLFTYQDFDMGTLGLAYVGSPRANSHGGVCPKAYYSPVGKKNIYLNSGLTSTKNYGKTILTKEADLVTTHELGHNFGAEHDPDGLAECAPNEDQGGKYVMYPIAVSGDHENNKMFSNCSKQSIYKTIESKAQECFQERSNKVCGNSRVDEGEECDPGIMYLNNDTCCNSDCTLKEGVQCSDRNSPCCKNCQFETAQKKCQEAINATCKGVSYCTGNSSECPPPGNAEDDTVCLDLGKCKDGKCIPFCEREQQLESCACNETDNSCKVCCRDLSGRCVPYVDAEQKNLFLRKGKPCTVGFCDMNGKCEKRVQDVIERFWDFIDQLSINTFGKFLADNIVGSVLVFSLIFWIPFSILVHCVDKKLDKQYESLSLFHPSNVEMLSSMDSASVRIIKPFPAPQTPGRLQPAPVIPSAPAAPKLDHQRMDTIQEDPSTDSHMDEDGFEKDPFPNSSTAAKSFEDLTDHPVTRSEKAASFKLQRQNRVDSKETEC
sPLA2-III inh = Inhibits HGIII-sPLA2 liposome hydrolysis, primary screen | QFRET BODIPY PC-A2 liposome hydrolysis, fluorescence | inhibition, % at 12.2 µM | hit rate 0.56% among 370,000;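 active means inhibition above mean plus 3 SD of compounds lying within the high and low control bounds, cut at about 19% in these data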;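 further: 0% = median of test compound wells and 100% = no enzyme DMSO wells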
KLK7 zymogen act = proKLK7 (human) activation, primary screen. P49862. purified proKLK7, EDANS-DABCYL substrate fluorescence; 100% is mature enzyme control, 0% vehicle. activation, % at 7 µM. hit rate 0.9% among 370,000. AID 652039;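 active means activation above the mean of all tested compounds plus 3 SD, computed per campaign excluding outliers beyond control limits, cut at about 13% in these data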
PLC-gamma1 inh = PLC-gamma1 (human) inhibition, primary screen | P19174 | purified PLC-gamma1, fluorogenic substrate, fluorescence | inhibition, % at 12.2 µM | hit rate 0.84% among 370,000 | AID 720700; in the data active means inhibition above about 9.5%
PLCb3 inh = inhibitors of human phospholipase C beta3. hit rate 0.18% among 370,000. inhibition, % at 12.2 µM. Q01970. Purified PLC-beta3, fluorogenic substrate, fluorescence; in the data active means inhibition above about 11%;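 further: 0% = median of compound wells on plate and 100% = full blocker control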
ADAM10 confirm = confirmation of inhibitors of human ADAM10; shares compounds with ADAM10 inh; ADAM10 QFRET peptide cleavage, EDANS fluorescence; inhibition, % at 6.95 µM; hit rate 1% among 2,100;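 active means inhibition above about 20% chosen separately for each screening run, limit read from the data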;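 further: 0% = DMSO wells and 100% = marimastat wells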
ADAM17 ctr = counter-screen for ADAM10 exosite inhibitors: inhibitors of human ADAM17; inhibition, % at 6.95 µM; hit rate 0.5% among 2,100; ADAM17 QFRET peptide cleavage, EDANS fluorescence; shares compounds with ADAM10 inh;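 active means mean triplicate inhibition above the solvent-only control wells' mean plus 3 SD, cut at about 12% in these data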;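 further: 0% = DMSO wells and 100% = marimastat wells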
The depositor's hits bear a star; i = inactive; · = not tested or not shown. This is a sample that favours compounds with a hit; in the whole collection about 3.4% have one here.

SMILES	ADAM10 inh	ADAM17 inh	sPLA2-III inh	KLK7 zymogen act	PLC-gamma1 inh	PLCb3 inh	ADAM10 confirm	ADAM17 ctr
CC1CCCN(S(=O)(=O)c2cccc(-c3cn4cccnc4n3)c2)C1 (stereo not drawn)	i	-194	13	0	-106	-147	·	·
CCOc1ccccc1NC(=S)N1C2CCC1CC(NC(=O)NC13CC4CC(CC(C4)C1)C3)C2 (stereo not drawn)	33*	-6	-4	0	6	-1	1	0
COc1ccc(C2C(C(=O)Nc3cccnc3)=C(C)Nc3nc(-c4cccs4)nn32)cc1OC (stereo not drawn)	77*	-1	3	0	0	-3	0	0
O=C(CCC1CCCN(C(=O)Cn2cnnn2)C1)NCc1ccccc1F (stereo not drawn)	-10	-5	1	0	-3	-4	·	·
Cc1nn(C)cc1CNC(=O)Nc1ccc(Br)cc1Cl	85*	2	-3	0	-2	-2	-1	0
C[C@H]1[C@@H](OC(=O)NCc2cccs2)CC[C@@]23CCCN2C(=O)CCC[C@@H]13	2	-1	0	·	-2	2	·	·
CCN(CC(=O)NCc1cccs1)C(=O)c1cccc(S(=O)(=O)Nc2ccc(C)cc2)c1	-2	4	-12	0	6	1	·	·
CCOc1ccc(-c2nc(N)ncc2Oc2ccccc2Br)c(O)c1	21*	4	-19	-1	-14	-22	6	2
CC(C)N(C(=S)NC1CC2CCC1C2)c1ccccc1 (stereo not drawn)	2	0	2	-1	3	0	·	·
Cc1[nH]c2ccccc2c1C(=O)CN1C(=O)NC2(CCCCCC2)C1=O	4	3	-10	0	2	0	·	·
COC(=O)[C@]12C[C@H](CC(=O)NCc3cccc4ccccc34)C(=O)N(Cc3ccc(Cl)cc3Cl)C1=C[C@H](COCc1ccccc1)O[C@@H]2C	7	2	-12	-1	0	-1	·	·
COc1ccc(-c2cc(C(=O)NC3CCCC3)c3ccccc3n2)cc1	-392	-146	0	-35	i	i	·	·
COc1ccccc1NS(=O)(=O)c1cccc(NC(=O)Nc2ccc(Cl)cc2)c1	56*	26*	-47	0	9	9	12	3
Cc1ccc(-c2nnc(SCC(=O)NNC(=O)COc3cccc4ccccc34)n2C)cc1	1	0	0	1	-1	-1	·	·
Cc1ccc(C(=O)n2ccc3ccc(-c4ccc5ccn(Cc6ccccc6)c5c4)cc32)cc1	-20	-6	3	-3	-61	-84	·	·
C[C@H]1CCCN1c1ccc2c(c1)O[C@H]1CCN(C1)S2(=O)=O	-6	-4	5	0	-1	-3	·	·
COC(=O)C1=C(C)N(Cc2ccc(Cl)cc2)C(=S)NC1c1cccc(OC)c1 (stereo not drawn)	22*	7	2	0	0	-2	4	2
S=c1[nH]nc(CSc2nc3ccccc3s2)n1Cc1ccccc1	22*	1	-16	0	-2	-2	-1	0
N#Cc1c(NC(=O)CSc2n[nH]c(N)n2)oc(-c2ccccc2)c1-c1ccccc1	20*	7	-35	0	-8	-9	4	3
CCOc1cc(CNn2cn[nH]c2=S)cc(Cl)c1OCc1ccccc1F	25*	12*	5	-1	5	-1	0	0
COc1ccc(NC(=O)CN(C)C(=O)/C=C/c2cn(-c3ccccc3)nc2-c2ccc(F)cc2)cc1	-9	-7	1	0	4	-5	·	·
C/C(=N\OCC(=O)Nc1ccc(OC(F)(F)F)cc1)c1ccc2c(c1)OCCO2	20*	7	-12	0	0	2	8	2
CC1(C)SC(=S)N(/N=C/c2ccccc2)C1N(O)C(=O)Nc1ccc([N+](=O)[O-])cc1 (stereo not drawn)	22*	6	-15	0	8	8	3	0
